In the library only some 19% were active in any assay of this set; here they are far more common.
IL-1B inflam inh – qHTS for Inhibitors of Inflammasome Signaling: IL-1-beta AlphaLISA Primary Screen | AID 743279, 2014 | THP-1 LPS/ATP IL-1B secretion, AlphaLISA, 16 h; active compounds read low | 4.7% of 360,000 active | activity change, % at 57.5 µM; in the data active means activity change below about -50%; inconclusive means mostly about -30% to -49%
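THP-1 cells pretreated 1 hr with compounds (up to 57.5 uM final), then stimulated with LPS (250 ng/mL final) plus ATP (1.25 mM final); secreted IL-1B measured by AlphaLISA after 16 hr, decreased signal indicating inhibition.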
HT1080-NT tox – qHTS for induction of synthetic lethality in tumor cells producing 2HG: qHTS for the HT-1080-NT fibrosarcoma cell line | HT-1080-NT fibrosarcoma viability, CellTiter-Glo ATP luminescence, 48 h | Potency, µM (top dose mostly 46.1 µM), usual class: cytotoxic | 1.6% of 360,000 active | AID 686970, 2013;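 further: NT is the 2HG producing partner of a matched IDH1 knockdown line; nearly all actives have a fitted effect of over 55% in size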
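Fibrosarcoma NT cells, 750 per well in 5% FBS RPMI, were exposed to compound for 48 hours. Viability: CellTiter-Glo luminescence.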
HT1080 IDH1KD tx – qHTS for induction of synthetic lethality in tumor cells producing 2HG: qHTS for the HT-1080-IDH1KD cell line. HT-1080 IDH1 knockdown viability, ATP luminescence, 48 h. 2% of 360,000 active. AID 686971, 2013. Potency, µM (series often up to 46.1 µM), usual class: cytotoxic
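% activity derives from luminescence (CellTiter-Glo), normalised to DMSO and no-cell wells. HT-1080-IDH1KD cells, 750/well, had 48 h compound exposure at 37 °C.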
DT40 TDP1 CPT – qHTS for Inhibitors of human tyrosyl-DNA phosphodiesterase 1 (TDP1): qHTS in cells in presence of CPT; chicken DT40 Tdp1-/-;hTDP1 cells + 20 nM CPT, ATP luminescence, 48 h; 12% of 420,000 active; AID 686979, 2013; Potency, µM (highest dose often 46.2 µM), hits mostly inhibitors; further: nearly all actives have a fitted effect of over 55% in size
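Cell growth measured by CellTiter-Glo luminescence after a minimum 48 h, 37 C compound exposure with 20 nM CPT in Tdp1-knockout DT40 cells stably expressing hTDP1, seeded 400/well; qHTS titration format.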
DT40 TDP1 no CPT – qHTS for Inhibitors of human tyrosyl-DNA phosphodiesterase 1 (TDP1): qHTS in cells in absence of CPT; 15% of 420,000 active; DT40 Tdp1-/- hTDP1 cells, no CPT, ATP luminescence, 48 h; Potency, µM (highest dose often 46.2 µM), hits mostly inhibitors; further: nearly all actives have a fitted effect of over 55% in size
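Camptothecin absent (DMSO only). Human TDP1-complemented DT40 knockout cells, 400 cells/well, 37 °C for minimum 48 hr; ATP measured via CellTiter-Glo, 30 min dark incubation, luminescence.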
Hits are given with their value; – = inactive; ? = inconclusive; · = no result shown; ! = not confirmed by another sample; [ ] = dose if it differs, or a comment. Unless noted, the call rests on the fitted dose curve; in most records, active means well fitted curve in the direction sought with a large enough effect; inconclusive means small, poorly fitted or top-dose-only effect, or another doubt; inactive means no such curve, though single readings can be large; an effect the other way counts as inactive or inconclusive.

SMILES | IL-1B inflam inh | HT1080-NT tox | HT1080 IDH1KD tx | DT40 TDP1 CPT | DT40 TDP1 no CPT
CCOC(=O)c1cc(-c2ccco2)nc2c1c(C)nn2-c1cccc(Cl)c1 | – | – | – | – | ?
COc1cc2c(cc1OC)C(COc1ccc(C(C)C)cc1)NCC2 (stereo not given) | – | – | – | ? | 16.4µM
COc1ccc(OC)c(S(=O)(=O)NCCOC23CC4CC(CC(C4)C2)C3)c1 | – | – | – | 18µM | 7.3µM
COc1cc2nc(N3CCCCC3)nc(NC3CCN(Cc4ccccc4)CC3)c2cc1OC | · | 14µM | 10µM | 5µM | 3.2µM
Nc1ccccc1C(O)(Cc1ccccc1)c1ccccc1 (stereo not given) | – | – | – | – | ?
COCCN1C(=O)N[C@@H](CCc2ccccc2)C(C(C)=O)=C1C | – | – | – | – | ?
Cc1cc(C)cc(-n2c(C)cc(/C=N/NC(=O)c3ccncc3)c2C)c1 | – | – | – | – | –
CSCC[C@H](NS(=O)(=O)c1ccc(C)cc1)C(=O)N1CCC(C(=O)N[C@@H](Cc2ccc(O)cc2)C(=O)O)CC1 | – | – | – | – | –
CCC(=O)N1CCc2cc(Br)cc(S(=O)(=O)NCCc3cccc(C)c3)c21 | · | · | · | 16µM | 23µM
O=S(=O)(c1ccc(Cl)cc1)N1CCN=C1SCc1ccc(Cl)c(Cl)c1 | – | – | – | – | –
COC(=O)c1c(C)[nH]c(C)c1-c1ccccc1Cl | – | – | – | ? | ?
CCCC(=O)N(Cc1cc(=O)[nH]c2ccccc12)c1cccc(C)c1 | – | – | – | – | ?
COC(=O)[C@@]12CCCN1[C@H](c1ccc(-c3ccc(OC)cc3)cc1)[C@@H]1C(=O)N(C)C(=O)[C@@H]12 | – | – | – | 18µM | 21µM
Cc1ccc(C)c(N2CCN(c3ncnc4c3cnn4-c3ccccc3)CC2)c1 | – | – | – | ? | ?
COCC(=O)N1CCC(Oc2ccc(C(=O)NCCCC3CCCC3)cc2)CC1 | – | – | – | 13µM | 18µM
COc1cc(/C=N/NC(=S)N/N=C/c2cc(OC)c(OC)c(OC)c2)cc(OC)c1OC | – | – | – | 4.1µM | 3.7µM
CCOC(=O)[C@@H]1[C@H]2COc3ccccc3[C@H]2N2C(=O)N(c3ccc(Cl)cc3)C(=O)[C@]12C | – | – | – | ? | 20.6µM
O=C(NCc1ccccn1)c1cnn(-c2ncc3c(n2)-c2ccccc2CC3)c1C1CC1 | · | · | · | –[9.04 µM] | ?
Cc1cc(C)c(Cc2c(C)nc3c(C(=O)NCc4ccco4)cnn3c2C)c(C)c1 | – | – | – | 7.3µM | 8.2µM
Cc1cccn2c(=O)c3cc(C(=O)N4c5ccccc5CC4C)n(C)c3nc12 (stereo not given) | – | – | – | 18.4µM | 16.4µM
COc1cccc(/C=C2\SC(=O)N(CCC(=O)N3CCC(C(=O)O)CC3)C2=O)c1 | – | – | – | – | –
CC(=O)NC(Cc1ccccc1F)C(=O)NC1CCN(C(=O)NCc2ccccc2)CC1 (stereo not given) | – | – | – | – | –
CN1C(=O)C(C)(C)c2cc(S(=O)(=O)N3CCCC(C(=O)Nc4ccc(Cl)cc4)C3)ccc21 (stereo not given) | – | – | – | ? | 18µM
COc1ccc(-c2cn3c(C)c(C(=O)Nc4cc(NC(C)=O)ccc4OC)sc3n2)cc1 | – | ? | ? | 13µM | 9.2µM
CCC(=O)N1CCc2cc(Br)cc(S(=O)(=O)N3CCCC(C(=O)Nc4ccc(OC)cc4OC)C3)c21 (stereo not given) | · | · | · | – | –
SMILES | IL-1B inflam inh | HT1080-NT tox | HT1080 IDH1KD tx | DT40 TDP1 CPT | DT40 TDP1 no CPT
O=C(NCc1ccccc1)c1ccc(CSc2nc3cccnc3n2Cc2ccccc2F)cc1 | · | · | · | ? | 18µM
Cc1ccccc1NC(=O)CN1C(=O)c2cccnc2Oc2ccc(Cl)cc21 | – | – | – | – | –
CCN(C(=O)COC(=O)Cc1c[nH]c2ccccc12)C1CCS(=O)(=O)C1 (stereo not given) | – | – | – | – | –
CCOC(=O)c1cccc(NS(=O)(=O)c2c(C)nc3sc(C)cn3c2=O)c1 | · | · | · | 13µM | 23.1µM
Cc1ccc2nc(N3CCOCC3)c(C=O)c(=O)n2c1 | – | – | – | – | –
CC1=C(C(=O)N(C)C)CC(CC(=O)NCCCCc2ccccc2)C(=O)N1CCCN1CCCC1=O (stereo not given) | – | – | – | – | –
Cc1noc(/C=C/c2ccccc2F)c1S(=O)(=O)N1CCC(C(=O)NCC(C)c2ccccc2)CC1 (stereo not given) | · | · | · | – | –
CCCCN1C=CC(=C2C(=O)c3ccccc3C2=O)C=C1 | – | 16µM | 23µM | ? | ?
CCn1c2ccccc2c2cc(NC(=O)c3cc(OC)c(OC)c(OC)c3)ccc21 | – | 0.82µM | 1.5µM | 1.3µM | 1.3µM
Cc1ccc2ccc(C#N)cc2c1O | – | – | – | – | –
Cc1nc(-c2cccc(NS(=O)(=O)c3ccccc3)c2)cs1 | – | – | – | ? | –
Cc1ccccc1NS(=O)(=O)c1cc2c3c(c1)C(C)C(=O)N3CCC2 (stereo not given) | – | – | – | – | –
CCC1CN(C(=O)N2CCC(C(=O)NCc3cc(OC)ccc3OC)CC2)c2ccccc2O1 (stereo not given) | · | · | · | 18µM | 18µM
CCCCSc1nc2sc3c(c2c(=O)n1-c1ccccc1)CCN(C)C3 | – | – | – | 9.2µM | 7.3µM
CCOC(=O)C1=C(COC(=O)COc2ccccc2C#N)NC(=O)NC1C (stereo not given) | – | – | – | – | –
O=C(NC1CCCCCC1)c1ccc(Br)o1 | – | – | – | – | –
CC1Sc2ccc(S(=O)(=O)N3CCC(C(=O)Nc4ccc(Cl)cc4)CC3)cc2NC1=O (stereo not given) | – | 21µM | ? | 21µM | 9.2µM
Cn1c(=O)c2c(nc(CN3CCN(c4ccccc4)CC3)n2Cc2ccccc2Cl)n(C)c1=O | – | – | – | ? | 15µM
COc1cccc2nc3cc(C)c(C)cc3nc12 | – | 18.4µM | 8.2µM | 13µM | 18.4µM
CCc1ccc(NC(=O)Cn2nnc(C(=O)NCc3ccc(C)cc3)c2N)cc1 | · | · | · | – | –
Cn1c(C(=O)N2CCCC(C(=O)NCc3ccc4c(c3)OCO4)C2)cc2sccc21 (stereo not given) | – | – | – | ? | 23µM
Cc1c(N=Nc2ccc(O)cc2)c(=O)n(-c2ccccc2)n1C | – | – | – | – | –
Cc1ccc(S(=O)(=O)Nc2nc(CN3CCOCC3)nc3sc(C(=O)O)c(C)c23)cc1 | – | – | – | – | –
COc1ccccc1Cc1c(-c2ccc(F)cc2)nc2c(C)cc(Br)cn12 | – | ? | ? | ? | ?
O=C(CN1C2=NCCN2c2ccccc21)c1ccc(Br)s1 | – | – | – | 18µM | ?

Bioassay records from PubChem.
